This is a sample that favours compounds with a hit; in the whole collection about 10% have one here.
hNpr1 antagonist: Natriuretic polypeptide receptor (hNpr1) antagonism - Primary qHTS; Atrial natriuretic peptide receptor 1 (Homo sapiens), P16066; HEK293 hNpr1 GloSensor cGMP, ANP-stimulated luminescence; Potency, µM (top dose mostly 46.3 µM), for the others: at the highest dose activity change, negative = inhibition, most hits filed as inhibitors; 76,000 tested, 1.6% active; calls by dose curve; also: nearly all actives have a fitted effect of over 60% in size
Target sequence (P16066 whole entry, looked up): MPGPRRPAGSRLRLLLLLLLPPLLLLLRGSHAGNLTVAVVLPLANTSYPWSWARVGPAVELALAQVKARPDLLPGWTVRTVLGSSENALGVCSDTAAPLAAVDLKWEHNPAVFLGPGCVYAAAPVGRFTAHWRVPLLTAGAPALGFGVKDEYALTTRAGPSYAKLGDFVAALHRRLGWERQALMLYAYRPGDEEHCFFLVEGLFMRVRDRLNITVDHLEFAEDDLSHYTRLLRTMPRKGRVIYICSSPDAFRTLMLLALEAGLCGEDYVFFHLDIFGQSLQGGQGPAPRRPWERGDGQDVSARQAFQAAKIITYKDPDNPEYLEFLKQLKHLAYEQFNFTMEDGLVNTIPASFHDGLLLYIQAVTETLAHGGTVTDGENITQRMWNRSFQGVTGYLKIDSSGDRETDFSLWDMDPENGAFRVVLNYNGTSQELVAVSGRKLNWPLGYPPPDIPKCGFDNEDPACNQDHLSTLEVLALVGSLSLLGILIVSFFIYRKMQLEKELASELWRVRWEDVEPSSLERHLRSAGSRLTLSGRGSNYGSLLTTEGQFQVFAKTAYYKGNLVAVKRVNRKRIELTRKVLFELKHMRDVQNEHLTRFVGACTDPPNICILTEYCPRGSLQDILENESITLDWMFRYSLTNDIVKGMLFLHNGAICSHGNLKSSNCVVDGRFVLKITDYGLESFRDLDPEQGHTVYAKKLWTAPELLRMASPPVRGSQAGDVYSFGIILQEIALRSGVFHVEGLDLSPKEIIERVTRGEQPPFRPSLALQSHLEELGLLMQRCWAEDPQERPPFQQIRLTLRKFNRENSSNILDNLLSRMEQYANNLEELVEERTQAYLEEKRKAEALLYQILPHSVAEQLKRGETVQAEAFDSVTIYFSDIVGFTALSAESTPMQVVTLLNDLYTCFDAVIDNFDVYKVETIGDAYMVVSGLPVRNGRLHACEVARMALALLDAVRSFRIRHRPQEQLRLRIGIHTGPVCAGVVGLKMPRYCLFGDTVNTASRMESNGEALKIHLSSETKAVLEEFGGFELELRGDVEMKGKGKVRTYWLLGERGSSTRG
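Compound pre-incubated 30 min at room temperature on GloSensor-loaded HEK293 cells stably carrying hNpr1 and the pGS-40F cGMP biosensor. Stimulation uses hNppA at 0.1 nM final; luminescence is taken at baseline and 20 min post-agonist.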
Luciferase inh: Firefly luciferase inhibition profiling of diverse chemical library using quantitative high-throughput screening | Luciferin 4-monooxygenase (Photinus pyralis), P08659 | purified P. pyralis luciferase, luminescence, biochemical | Potency, µM (titrated, usually from 115 µM), usual class: inhibitors | 76,000 tested, 2.5% active | AID 1347043, 2019; also: nearly all actives have a fitted effect of over 65% in size
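Inhibitors were tested against purified firefly luciferase in a biochemical, low-substrate format (both substrates at 10uM) and luminescence measured with a CCD imager.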
3T3 cytotox: Cytotoxic Profiling in NIH 3T3 Cell Line of Diverse Libraries Using Quantitative High-Throughput Screening | NIH 3T3 viability, CellTiter-Glo ATP luminescence, 48-72 h | Potency, µM (top dose mostly 96.7 µM), for inactives: at the top dose activity change, negative = cytotoxicity, hits mostly inhibitors | AID 1345082, 2018 | 94,000 tested, 4.3% active; also: nearly all actives have a fitted effect of over 55% in size
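Luminescent ATP readout (CellTiter-Glo, 10 min RT) after 48 or 72 hr compound exposure of NIH 3T3 cells seeded at 400 cells/well in 1536-well format; quantitative HTS.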
HEK cytotox: Cytotoxic Profiling in HEK 293 Cell Line of Diverse Libraries Using Quantitative High-Throughput Screening | HEK 293 viability, ATP luminescence (CellTiter-Glo), 48-72 h | Potency, µM (titrated, usually from 115 µM), inactives show top-dose activity change, negative = cytotoxicity, hits mostly inhibitors | 94,000 tested, 6.6% active | AID 1345083, 2018; also: nearly all actives have a fitted effect of over 60% in size
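Cytotoxicity was scored by loss of ATP-coupled luminescence (CellTiter-Glo) in HEK 293 cells. Compound treatment ran 48 or 72 hr at 37 degree Celsius, 5% CO2, 95% humidity.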
GPT2 inh: Primary qHTS assay for inhibitors of Glutamate pyruvate transaminase 2 (GPT2); Alanine aminotransferase 2 (Homo sapiens), Q8TD30; Recombinant GPT2, coupled pyruvate oxidase/HRP Amplex Red fluorescence; Potency, µM (highest dose often 57.7 µM), for the others: at the highest dose activity change, negative = inhibition, hits mostly inhibitors; 100,000 tested, 0.25% active; AID 1671188, 2021; also: nearly all actives have a fitted effect of over 60% in size
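GPT2 10ng/uL, a-KG 250uM, L-Ala 2mM, HEPES pH7.5 + 0.0001% Tween; 30 min RT. Then Amplex mix (PO/HRP/ThPP), 30 min RT dark, fluorescence. AOA 50uM used as positive control.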
Starred values were filed as active, the others as inactive; i = inactive; u = inconclusive; x = not tested or not shown; ! = a repeat was not active; [ ] = another dose, or the depositor's remark. Unless noted, calls follow the shape of the dose curve; as a rule, active = well fitted curve in the direction sought with a large enough effect; inconclusive = small, poorly fitted or top-dose-only effect, or another doubt; inactive = no such curve, though single readings can be large; an effect the other way counts as inactive or inconclusive. % is scaled to controls: 0 for no effect and ±100 for the full control effect; potency is read from the fitted curve at half-maximal effect.

SMILES	hNpr1 antagonist	Luciferase inh	3T3 cytotox	HEK cytotox	GPT2 inh
CCN1C(=O)C2(CCN(S(=O)(=O)Cc3ccc(Cl)cc3)CC2)c2ccccc21	-12%	i	25µM*	35µM*	i
CCCc1nc(NCc2c(F)ccc(OC)c2F)c2cnn(C)c2n1	u	i	u	u	0%
C1=C(c2nc(-c3ccc(N4CCOCC4)cc3)cc3c2ccn3Cc2cccnc2)CCOC1	-2%	i	u	u	i
CN(C)c1ccc(CN2CCNc3cc(Nc4ccccc4)ncc3C2)cc1	-18%[70.6 µM]	i	56µM*	u	i
O=C(NCc1ccccc1)c1cn(C2CN(C(=O)Cc3ccccc3)C2)nn1	x	x	-6%	-7%	i
Cc1ccc([S+](=O)([O-])NC2CCCN(Cc3ccc(-c4cncnc4)cc3)C2)cc1 (centres undefined)	x	x	u	u	1%
O=C(NCc1ccccc1)c1ccc2nnc(-c3cc(C(F)(F)F)cc(C(F)(F)F)c3)n2c1	x	x	u	40µM*	4%
Cn1ncc2c(C(=O)NCc3ccc(F)c(F)c3)cc(C(C)(C)C)nc21	x	x	u	56µM*	i
Cc1noc(C)c1-c1cc2cc(CN(C)C)oc2c(NCCOc2ccccc2)n1	-21%[70.6 µM]	i	79µM*	u	3%[88.5 µM]
COc1ccc(-c2ccc3c(n2)CN(Cc2csc(C)n2)C(=O)CO3)cc1F	-11%[70.6 µM]	i	u	u	i
CC(C)CN1CCN(C(=O)CCC[C@@H]2[C@H]3CCCN4CCC[C@@H](CN2C(=O)c2cccnc2)[C@@H]34)CC1	-1%	i	3%	6%	-10%
CCc1cccc2c(C(CC(=O)NCC(C)C)c3ccc(OC)c(OC)c3)c[nH]c12 (centres undefined)	2%	i	-15%	-23%	i
O=C(C1CC1)N1CCN(c2nccc(Nc3ccccc3F)n2)CC1	x	x	u	63µM*	-4%[88.5 µM]
Cc1noc2c(NC3CCC(O)CC3)cc(-c3cccs3)nc12 (centres undefined)	0%[70.6 µM]	i	28µM*	u	-2%[88.5 µM]
O[C@@H]1C[C@@H](c2nc(-c3ccc(F)cc3)no2)N(CC2CCCCC2)C1	0%[70.6 µM]	u	-17%[174 µM]	-24%[172 µM]	i
Cc1nc(-c2cnccn2)n(CC(=O)Nc2ccc3c(c2)OCO3)c(=O)c1C	0%	i	0%	-17%	i
Clc1ccccc1C1(c2ccnc(NCc3ccccc3)n2)CCNCC1	u	i	25µM*	u	-17%
CCOC(=O)C1CCN(C(=O)c2cn3ccnc(-c4ccc(OC)cc4)c3n2)CC1	-21%	i	u	79µM*	-1%
CC(C)c1ccc(OCc2nnc(C(=O)N3CCC[C@@H]3C)n2-c2cccnc2)cc1	-2%[70.6 µM]	i	14µM*	u	i
CN(Cc1cccc(CCN)c1)Cc1cccc2ncccc12	-4%	i	u	45µM*	2%
Cn1cnc(C(=O)N2CCC(Cc3ccc(COc4cccc(F)c4)cc3)CC2)c1	x	x	u	16µM*	-8%
COc1cccc(OC)c1CN1CC(O)CN([S+](=O)([O-])c2ccc(F)cc2)CC1=O (centres undefined)	x	x	-17%	u	x
Cc1ccc(NC(=O)N2CCC3(CC2)C(=O)N(CC(=O)N2CCCC2)CN3c2ccccc2)cc1	-3%	8.9µM*	u	u	-10%
COc1ncccc1-c1cnc2[nH]cc(CC(=O)NC3CCOCC3)c2c1	1%[70.6 µM]	i	u	u	2%[88.5 µM]
CC(CCc1ccccc1)NC(=O)CN1C(=O)NC(c2ccc(Cl)cc2)C2=C1COC2=O (centres undefined)	-4%	i	u	40µM*	i
SMILES	hNpr1 antagonist	Luciferase inh	3T3 cytotox	HEK cytotox	GPT2 inh
O=C(Cc1c[nH]c2ncc(-c3ccncc3)cc12)NCc1cccnc1	3%[70.6 µM]	i	79µM*	u	3%[88.5 µM]
Cc1ccccc1C(=O)N1CCCCC12Cc1ccccc1NC2=O (centres undefined)	15%[70.6 µM]	i	u	112µM*!	3%[88.5 µM]
CC(C)n1cnnc1CC1CCCNC1 (centres undefined)	1%	i	-4%	0%	i
Cc1ccccc1CN1CCc2nc(C(=O)NCCOc3ccccc3)oc2CC1	-25%[70.6 µM]	i	u	u	-14%[88.5 µM]
O=C(c1ccncc1)N1CC(Oc2ccccc2-c2nc(-c3cnccn3)no2)C1	0%	i	-4%	-30%	u
O=C(c1ccc2[nH]ccc2c1)N1CCC2(CC1)Nc1ccccc1NC2=O	-10%	i	-14%	40µM*	-15%[11.5 µM]
COCCNC(=O)CCc1c(C)nn(-c2ccc(F)cc2)c1Oc1ccc(F)cc1F	-6%	i	25µM*	u	-5%
COc1cccc(CN2CCc3c(cc(C(=O)N4CCOCC4)n3C)C2)c1	0%	i	-8%	-9%	i
CCc1noc(-c2cccn3c(CNC(=O)c4ccc5ccccc5n4)nnc23)n1	-6%	i	u	35µM*	-1%
COc1cc(-c2onc(C)c2C(=O)NCCCCc2ccccc2)cc(OC)c1OC	-5%	i	u	89µM*	-1%
Cc1nn2c(c1-c1ccccc1C(C)C)N(Cc1ccc3c(c1)CCO3)CCC2	-21%[70.6 µM]	i	28µM*	35µM*	-19%[88.5 µM]
CC(C)(C)c1cc(CC2(NCc3ccc(OC(F)(F)F)cc3)COC2)no1	4%[70.6 µM]	i	112µM*	u	u
COC(=O)[C@@H]1Cc2c([nH]c3ccccc23)[C@H]2C[C@@H](NCCCn3ccnc3)C[C@@H](c3cccc(Cl)c3)N21	-12%	i	18µM*	28µM*	1%
COc1cccc(-c2ccc(CN3CCCC(NC(=O)C(C)C)C3)cc2)c1 (centres undefined)	x	x	u	40µM*	4%
O=C1c2cnc(-c3ccsc3)nc2OCCN1CC1CC1	-12%[70.6 µM]	u	-17%[138 µM]	u	u
Cc1cccc(S(=O)(=O)N2CCCC(Cn3c(C)nc4cccnc43)C2)c1 (centres undefined)	-25%	i	u	u	-3%
CCC(=O)Nc1ccc(-c2c(-c3cc(OC)cc(OC)c3)nn(-c3ccc(C)cc3)c2OC(C)=O)cc1	-21%	i	-22%	u	6.3µM*
O[C@@H]1CC(CNCc2ccc(F)cc2)(COc2cccnc2)C[C@@H]1O (some centres undefined)	0%[70.6 µM]	i	-18%[174 µM]	-7%[172 µM]	u
CCOC(=O)C1(Cc2ccccc2F)CCCN(C(=O)C2=C(C)OCCO2)C1 (centres undefined)	0%	i	-30%	u	i
O=C(C1CCCN([S+](=O)([O-])c2cccs2)C1)N1CCC(c2nc3ccncc3[nH]2)CC1 (centres undefined)	x	x	-22%	3%	i

Screening results (PubChem BioAssay)
